Source: PubChem BioAssay AID1918990 (ICCB-Longwood Screening Facility, Harvard Medical School, 2023)
The campaign covered roughly 29,000 compounds. About 85 (0.3%) were called active. The sample as a whole holds a higher share of actives than the screen did. Unmarked numbers belong to inactive results.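 How the source made its calls: active means replicate mean overnight rise in green fluorescent reporter signal, 3 or more SD over negative controls; inactive means the rest.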

experiment: fixK promoter GFP reporter activation – B. multivorans, primary screen (AID 1918990); details: 18 h, active compounds read high

SMILES	z-score
Cc1ccc(C(=O)Nc2ccc3[nH]c(=O)c(=O)[nH]c3c2)cc1	-0.29
Cn1c(=O)nc2n(-c3ccc(Br)cc3)c3cccc(Cl)c3cc-2c1=O	-1.2
COc1cc(OC)c(N(C)C(=O)c2cc3c(=O)oc4ccccc4c3s2)cc1Cl	-1.12
CCc1cc2c(cc(C(=O)OC)n2Cc2nc(-c3ccc(C)cc3)oc2C)s1	-0.09
COc1ccc(C(=O)Nc2onc3c2CCCC3)cc1	-2.06
COc1cc(OC)c(NC(=O)c2c3c(nn2C)-c2ccccc2SC3)cc1Cl	1.42
CCCn1nccc1S(=O)(=O)NCc1csc(-c2cnccn2)n1	-1.08
CCOC(=O)c1cnc2c(C)cc(C)cc2c1Nc1ccc(N2CCOCC2)cc1	-0.2
CCOc1ccc(-c2n[nH]c3c2C(c2ccccc2OC)N(c2ccc(Br)cc2)C3=O)cc1 (configuration not stated)	-0.62
COc1cccc(OCc2cc(C(=O)N(C)Cc3nncn3C)n[nH]2)c1	-1.49
CCn1c(C(=O)Nc2cc(Cl)ccc2C)cc2sc(Cl)cc21	-0.88
Cc1c(C(=O)N2CCC3(CC2)OCCCC3O)n(C)c2ccccc12 (configuration not stated)	-0.28
COc1ccc(CNc2nc(-c3ccc(Cl)cc3)nn2S(=O)(=O)c2ccc(C)cc2)cc1	-1.03
CCCS(=O)(=O)c1c(Nc2ccccc2C)sc(C(=O)c2ccccc2)c1N	0.44
CCCc1cc(CNC(=O)c2ccc3c(c2)OCC(=O)N3)on1	0.27
COc1ccc(CNC(=O)c2cc3c(s2)-c2ccccc2OC3)cc1	0.73
Cn1nnnc1SCCNCc1ccc(Cl)c(Cl)c1	-2.02
COc1cccc(OCCn2c(-c3ccc(Br)cc3)nc3ccccc3c2=O)c1	-1.26
Cc1nc(N)ncc1C(=O)N(C)Cc1cn[nH]c1-c1ccccc1	-0.18

SMILES	z-score
COc1ccccc1Nc1cc(C(=O)NCCCN(C)C2CCCCC2)c2ccccc2n1	-0.07
C=CCCC(=O)N1CCC[C@]2(C1)CN(C(=O)c1ccccc1CC)CCC2O (some centres not stated)	-0.53
Cc1ccc(N2CC(C(=O)Nc3ccc(N(C)C)cc3)CC2=O)cc1Cl (configuration not stated)	0.09
Cc1cc(OCC(=O)Nc2ncn[nH]2)c(C)c(C)c1Br	0.56
COC(=O)c1ccc(NC(=O)c2cccc3c2C(=O)N(C2CCCCC2)C3)cc1	-0.11
CCC(=O)N1CCc2cc(S(=O)(=O)CCC(=O)N3CCN(c4ccccc4F)CC3)ccc21	-1.64
CCc1ccccc1NC(=O)N1CCC2(CC1)Oc1ccccc1C(=O)N2Cc1ccccc1F	-0.81
COc1ccc(CNC(=O)Cn2nnc(-c3ccc(S(C)(=O)=O)cc3)n2)cc1	0.3
COc1ccc(Cl)cc1NC(=O)NCC1CCN(Cc2ccccc2F)CC1	-7.23
Cc1ccc(C(=O)Nc2ccccc2F)cc1S(=O)(=O)N1CCOCC1	-1.43
COc1c(Cl)cc(C(=O)N(Cc2ccccc2F)C2CCS(=O)(=O)C2)cc1Cl (configuration not stated)	-0.89
COc1ccccc1CNC(=O)CCCn1c(=O)c2ccccc2n(CC(=O)Nc2ccc(C)cc2Cl)c1=O	-1.06
O=C(c1n[nH]c2ccccc12)N1CCc2nc(-c3cccc(F)c3)[nH]c2C1	-1.33
Cc1ccc(-n2nc(CO)c(C(=O)NCCc3ccccc3)n2)cc1	-0.78
CSc1ncc(Cl)c(C(=O)Nc2ccc(S(=O)(=O)N3CCCC(C)C3)cc2)n1 (configuration not stated)	0
Cc1ccc(CN(C)S(=O)(=O)c2c(Cl)nc3sccn23)o1	1.01
Cc1ccc(Nc2c(-c3ccc(C)cc3)nc3cnccn23)cc1	-1.25
CC(C)Sc1nnc(NC(=O)c2ccccc2-n2cnnc2)s1	-0.42
CCOc1ccc(NC(=O)c2cnn(-c3ccccc3)c2-n2cccc2)cc1	0.15

SMILES	z-score
Cc1c(CNC(C)c2ccccc2)c(C(=O)O)c(C)n1Cc1c(F)cccc1Cl (configuration not stated)	-2.09
CCn1c(=O)c(=O)n(CC)c2cc(N3CCCCC3)c(NC(=O)c3ccc(Cl)cc3)cc21	15.3 (active)
Cc1nc2nc(SCC(=O)N(Cc3ccccc3)C(C)C)nn2c(C)c1Cc1ccccc1Cl	-2.35
CCN(C(=O)Cn1cnc2sc(C)c(S(=O)(=O)N3CCN(c4ncccn4)CC3)c2c1=O)c1ccccc1F	-2.69
Cc1ccc(NC(=O)C(Cc2ccccc2)NS(=O)(=O)c2ccc3c(c2)oc(=O)n3C)cc1C (configuration not stated)	0.54
COc1cccc(CNC(=O)CCC(=O)N2CC3CCCN3c3ccccc32)c1 (configuration not stated)	-0.45
CN(CC(=O)Nc1cccc(C(F)(F)F)c1)S(=O)(=O)c1cccs1	-1.64
Cc1nn(C)c2c1C(NC(=O)c1cc(CC(C)C)on1)CCC2 (configuration not stated)	-0.15
Cn1ccnc1C(O)c1cc2n(n1)CCN(Cc1cccc(Cl)c1)C2 (configuration not stated)	0.34
COc1ccc(CCNCc2c(C(=O)O)c(C)n(Cc3cccc(C)c3)c2C)cc1OC	-1.27
Cc1ccc(-c2nc3cccc(C)n3c2Nc2ccc3c(c2)OCCO3)cc1	0.46
COc1cc(C(=O)N2CCC(O)(c3ccc(C)cn3)CC2)nc(OC)n1	-2.73
CCCNC(=O)CCn1nc(-c2ccccc2)c2ccccc2c1=O	-2.63
CCc1ccccc1NS(=O)(=O)c1ccc2nc(-c3ccccc3)[nH]c2c1	-1.16
COC(=O)c1ccc(C2C(C(=O)Nc3ccccc3)=C(C)Nc3nc4ccccc4n32)cc1 (configuration not stated)	-1.77
Cc1c(NC(=O)c2cc(=O)c3ccccc3o2)c(=O)n(-c2ccccc2)n1C	-0.69
CC(C)c1nnsc1C(=O)Nc1ccc(CC(=O)NC2CC2)cc1	-0.11
Cc1nc(SCCOc2ccc(Cl)cc2)[nH]c(=O)c1Cc1ccccc1	-1.27
CS(=O)(=O)N1CCCn2nc(CNC(=O)CC3CCCC3)cc2C1	-0.69
